LAP4-GFP MLPCN: yeast TOR pathway LAP4-GFP modulation; actives 0.34% (n = 320,000); GFP response vs DMSO, % at 10 µM; S. cerevisiae LAP4-GFP multiplex, flow cytometry GFP, 3 h; median GFP as percent of DMSO wells;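 active = GFP response vs DMSO above a set limit, about the screen mean plus 3 SD, cut at about 150% in these data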
RPL19A TOR yeast: modulators of TOR pathway RPL19A-GFP in S. cerevisiae. S. cerevisiae RPL19A-GFP strain, flow cytometry, 3 h; stronger effect = lower value. percent response vs DMSO, % at 10 µM. actives 0.3% (n = 330,000). AID 2025;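 active = percent response vs DMSO below 50%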;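 note: median channel GFP fluorescence of the barcoded RPL19A-GFP strain; lower means less RPL19A-GFP as with rapamycin TOR inhibition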
CIT2-GFP yeast: alters CIT2-GFP fluorescence in TOR pathway yeast screen; S. cerevisiae CIT2-GFP strain, flow cytometry, 3 h; 100 means same as DMSO wells; GFP response vs DMSO, % at 10 µM; actives 0.065% (n = 320,000); AID 2029;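 active = GFP response relative to DMSO above a set limit, near the screen mean plus 3 SD, cut at about 150% in these data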;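 note: ratio of well median GFP fluorescence to mean of DMSO wells on the plate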
MEP2 TOR yeast: modulators of TOR pathway MEP2-GFP in S. cerevisiae; S. cerevisiae MEP2-GFP strain, flow cytometry GFP, 3 h; 100% = DMSO control level; GFP response vs DMSO, % at 10 µM; actives 0.51% (n = 330,000);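 active = GFP response versus DMSO above a set limit, roughly screen mean plus 3 SD, cut at about 180% in these data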;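 note: median GFP fluorescence of the barcode-gated MEP2-GFP cells per well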
AGP1 TOR yeast: alters AGP1-GFP fluorescence in TOR pathway yeast screen. S. cerevisiae AGP1-GFP multiplex flow cytometry, 3 h; GFP as percent of DMSO wells. GFP response vs DMSO, % at 10 µM. actives 0.02% (n = 320,000). AID 2066;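 active = GFP response relative to DMSO above a set limit, near screen average plus 3 SD, cut at about 150% in these data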;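 note: median GFP channel fluorescence of the gated AGP1 strain per well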
LAP4 cherry2: second confirmation of modulators of TOR reporter LAP4-GFP in yeast. shares compounds with LAP4-GFP MLPCN. S. cerevisiae LAP4-GFP strain, flow cytometry GFP, 3 h. GFP response vs DMSO, % at 10 µM. actives 20% (n = 590);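 active = GFP signal as percent of the solvent control above about 150%, meaning raised reporter expression, limit read from the data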
MEP2-GFP pick2: reconfirmed MEP2-GFP TOR pathway modulator in yeast. shares compounds with LAP4-GFP MLPCN. S. cerevisiae MEP2-GFP strain, flow cytometry GFP, 3 h. GFP response vs DMSO, % at 10 µM. actives 10% (n = 590). AID 2622;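 active = GFP signal above 150% of the solvent control wells, that is a rise of more than half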;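 note: median channel GFP fluorescence of all gated yeast cells per well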
RPL19A-GFP pick2: second confirmation of modulators of TOR reporter RPL19A-GFP in yeast | GFP response vs DMSO, % at 10 µM | shares compounds with LAP4-GFP MLPCN | actives 3% (n = 590) | S. cerevisiae RPL19A-GFP strain, flow cytometry GFP, 3 h; stronger effect = lower value; 100% means same as DMSO wells;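 active = under 65% GFP response relative to DMSO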;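 note: median GFP channel fluorescence per well over the all cells gate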
CIT2 GFP CP2: reconfirmed modulator of CIT2-GFP TOR reporter in yeast. shares compounds with LAP4-GFP MLPCN. S. cerevisiae CIT2-GFP strain, flow cytometry GFP, 3 h; DMSO control wells read 100%. GFP response vs DMSO, % at 10 µM. actives 8% (n = 590);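 active = GFP response vs DMSO above about 150%, limit read from the data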;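 note: median green fluorescence per well over all gated yeast cells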
AGP1-GFP pick2: second confirmation of modulators of TOR reporter AGP1-GFP in yeast | shares compounds with LAP4-GFP MLPCN | S. cerevisiae AGP1-GFP strain, flow cytometry GFP, 3 h | percent response vs DMSO, % at 10 µM | 590 tested, under 10 active;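 active = over 150 percent of DMSO response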;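 note: median GFP channel fluorescence over all cells without mother daughter split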
Yeast autofluor: yeast s288c autofluorescence artifact, counter-screen | shares compounds with LAP4-GFP MLPCN | S. cerevisiae s288c, 520 nm autofluorescence, flow cytometry, 3 h; stronger effect = higher value; zero means same as solvent-only cells | fluorescence change (kMESF span) at 33 µM | 610 tested, under 10 active | AID 2757;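 active = fluorescence span over the dose series, or activity score, above about 33, limit read from the data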
s288c autofl DR: TOR screen hit shows autofluorescence in yeast s288c; shares compounds with LAP4-GFP MLPCN; S. cerevisiae s288c parental, compound autofluorescence, flow cytometry, 3 h; fluorescence change (span) at 33 µM; 110 tested, under 10 active;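 active = fluorescence change span, or the activity score built from it, above 25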
TORC1 bypass gr: stops wildtype yeast growth while TORC1 bypass cells still grow | shares compounds with LAP4-GFP MLPCN | S. cerevisiae BY4741 spot growth rating, 48-72 h; stronger effect = lower value | growth rating (0-3) at 30 µM | 120 tested, under 10 active;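 active = growth rating at most 1 for wild type yeast while the TORC1 bypass strain still grows fully, rated 3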
Numbers stand for hits; – = inactive; ? = inconclusive; · = no result given; [ ] = dose if it differs, or a comment. Most compounds without a hit are left out; they make up all but 0.92% or so of the library.

SMILES	LAP4-GFP MLPCN	RPL19A TOR yeast	CIT2-GFP yeast	MEP2 TOR yeast	AGP1 TOR yeast	LAP4 cherry2	MEP2-GFP pick2	RPL19A-GFP pick2	CIT2 GFP CP2	AGP1-GFP pick2	Yeast autofluor	others
COC(=O)CCC(=O)OC1(C)C(=O)C=C2C=C(c3ccsc3)OC=C2C1=O (configuration not stated)	–	–	–	–	–	·	·	·	·	·	·
COc1ccccc1CNc1nc(C)c(C(C)=O)s1	–	–	–	–	–	·	·	·	·	·	·
CC(=O)NN1C(=O)/C(=C/c2ccc(Br)o2)SC1=S	–	–	–	186.9	–	·	·	·	·	·	–
CCN(CC(=O)Nc1ccc(Cl)c(C(F)(F)F)c1)CC(=O)NC1CCS(=O)(=O)C1 (configuration not stated)	–	–	–	–	–	–	–	–	–	–	·
CC1CCCN(S(=O)(=O)c2ccc3oc(=O)ccc3c2)C1 (configuration not stated)	–	–	·	–	–	·	·	·	·	·	·
CCOc1ccc(OCc2ccc(C(=O)N/N=C(\C)c3ccccn3)cc2)cc1	–	–	–	–	–	·	·	·	·	·	·
Cc1cccc(N=Nc2ccc(O)c3ncccc23)c1	165[may fluoresce green]	–	–	–	–	200	–	–	–	–	–
Cn1c(SCC(=O)Nc2cccc(F)c2)nc2c([nH]c3ccccc32)c1=O	–	–	–	–	–	·	·	·	·	·	·
O=S(=O)(/N=C(\Sc1ccc(Cl)cc1)c1ccccc1)c1ccccc1	213.6	–	–	–	–	·	·	·	·	·	–
Cc1cc2ccccn2c1C(=O)c1ccc([N+](=O)[O-])o1	218	–	–	–	–	·	·	·	·	·	–
Cc1c(Br)c(=O)oc2c(Br)c(O)c(O)cc12	–	–	–	–	–	–	–	–	–	–	–
C=C1CCN(Cc2ccccc2)S(=O)(=O)c2ccccc21	163	–	–	–	–	–	–	–	–	–	·
CN(C)c1ccc(-c2c(-c3ccc4c(c3)OCO4)noc2-c2ccsc2)cn1	155	–	–	–	–	–	–	–	–	–	·
CC(=O)N[C@@H](Cc1c[nH]c2ccccc12)C(=O)OCc1cc(C(F)(F)F)cc(C(F)(F)F)c1	160	–	–	–	–	–	–	–	–	–	·
O=S(=O)(c1ccccc1)N1N=C(c2cccs2)CC1c1cccc(O)c1 (configuration not stated)	–	–	157	–	–	–	–	–	–	–	·
Clc1ccc(-c2nc(/C=N/N3CCOCC3)c3ccccn23)cc1	–	–	–	–	–	·	·	·	·	·	·
CC1=NN(c2ccccc2)C(=O)/C1=C/c1c(C)[nH]n(-c2ccc(C)cc2)c1=O	–	–	–	–	–	–	–	–	–	–	·
O=C1C(Cl)=C(N2CCN(Cc3ccccc3)CC2)C(=O)N1c1ccccc1	–	–	–	–	–	·	·	·	·	·	–
CCC(=O)N/N=C/c1ccc(-c2ccc([N+](=O)[O-])cc2)o1	–	–	–	–	–	·	·	·	·	·	·
Cn1c(Cl)cnc1C1CC(=O)c2cc(Cl)ccc2O1 (configuration not stated)	210	–	–	–	–	–	–	–	–	–	·
Nc1nc(Nc2ccccc2F)nc(Nc2cccc(F)c2)c1[N+](=O)[O-]	·	·	·	·	·	·	·	·	·	·	·	s288c autofl DR=–;TORC1 bypass gr=–
CCCNc1nc(C)cc(-c2cc(C(=O)Nc3ccccc3)on2)n1	–	–	–	–	–	–	–	–	–	–	·
O=C(O)c1cccc(S(=O)(=O)Nc2ccc(S(=O)(=O)N3CCOCC3)cc2)c1	–	–	–	–	–	–	–	–	–	–	–
O=C1C=CC(=O)N1c1cccc(-c2ccccc2)c1	206	–	–	–	–	·	·	·	·	·	–
Oc1c(I)cc(I)c2cccnc12	238	–	–	–	–	167	–	–	–	–	–	s288c autofl DR=–;TORC1 bypass gr=–
O=C(Oc1c(Cl)cc(Cl)c2cccnc12)c1cccc([N+](=O)[O-])c1	187	–	–	–	–	·	·	·	·	·	–	s288c autofl DR=–;TORC1 bypass gr=–
CC(C)[C@@]1(c2ccc(Cl)cc2)ON(c2ccccc2C(F)(F)F)C1=O	–	–	?	–	–	–	–	–	–	–	–
O=C(CSc1nnc(NC(=O)c2cccc(F)c2)s1)NC1CCCC1	–	–	–	–	–	·	·	·	·	·	·
C/C(CC(=O)Nc1ccc2c(c1)OCO2)=N\NC(=O)OC(C)(C)C	–	–	–	–	–	·	·	·	·	·	·
